D1 ag – activates the human D1 dopamine receptor; P21728; HEK293 T-REx D1 cells, calcium flux, agonist mode; activation, % at 2 µM; 360,000 compounds, 1% hits
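Inducible HEK293 T-REx D1 cells, force-coupled to calcium signalling, were plated at 4000 cells/well with tetracycline and held overnight at 30 C. After no-wash calcium dye loading, compound-evoked calcium rise over 180 s flagged agonists.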
TRHR agonist – agonists of human TRH receptor; P34981; TRHR cells, calcium flux fluo-8, FDSS agonist mode; activation, % at 2 µM; 360,000 compounds, 0.18% hits; AID 493084
Target sequence (P34981 whole entry, looked up): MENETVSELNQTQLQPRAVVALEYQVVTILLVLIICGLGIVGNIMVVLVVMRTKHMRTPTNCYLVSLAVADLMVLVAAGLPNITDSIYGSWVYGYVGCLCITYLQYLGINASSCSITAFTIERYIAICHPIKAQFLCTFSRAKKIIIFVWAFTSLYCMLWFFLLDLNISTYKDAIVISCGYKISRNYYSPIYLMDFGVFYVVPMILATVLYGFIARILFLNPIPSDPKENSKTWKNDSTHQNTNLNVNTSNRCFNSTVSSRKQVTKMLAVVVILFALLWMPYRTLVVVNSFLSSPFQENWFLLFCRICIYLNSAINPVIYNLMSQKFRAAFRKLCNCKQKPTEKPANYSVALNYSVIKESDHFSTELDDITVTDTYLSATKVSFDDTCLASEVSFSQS
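TRHR-expressing cells loaded with fluo-8 calcium dye; 23 nL library compound pin-transferred, kinetic FDSS fluorescence (Ex 480/Em 530) recorded about 180 s for agonist-induced calcium release, before a 10 nM TRH EC20 addition for potentiator mode.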
D1 antagonist – antagonists of human D1 dopamine receptor. HEK293 TREx D1 cells, calcium flux, dopamine EC80; active compounds read low. activity change, negative = inhibition, % at 10 µM. 360,000 compounds, 3.2% hits; in the data active means activity change below about -30%
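Allosteric or orthosteric antagonism assessed as attenuation of the calcium response to EC80 dopamine, added 180 s after compound, in induced HEK293 Trex D1 cells loaded with no-wash calcium dye.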
TRHR enhancer – allosteric enhancers of human TRH receptor; P34981; AID 493056; TRHR cells, fluo-8 calcium fluorescence, EC20 TRH enhancement; enhancement, % at 2 µM; 360,000 compounds, 0.66% hits; in the data active means enhancement above about 30%
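Enhancer read-out: after compound pinning and an initial kinetic agonist-mode read, an EC20 of TRH (10 nM final) was injected and fluo-8 calcium signal (Ex 480/Em 530) followed at 1 s/cycle for 100 cycles in TRHR-expressing cells.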
D1 potentiator – potentiators of human D1 dopamine receptor; HEK293 TREx D1 cells, calcium flux, dopamine EC20 potentiation; potentiation, % at 10 µM; 360,000 compounds, 0.036% hits; AID 504651; in the data active means potentiation above about 30%
Each line names hits and unclear results; the compound was inactive in the other large screens; ! = not confirmed by another sample. Compounds with a hit are over-represented: about 4.6% of the library has one in this group of screens. Unless noted, no stated cut-off is given here; in the data, active means activation above about 30%; inactive means the rest.

COc1ccc(CCNC(=O)CCn2c(=O)c3ccccc3n(CC(=O)Nc3ccc(C)cc3C)c2=O)cc1OC	none
O=C(Nc1ccnc(-c2cccnc2)n1)c1cccc(Cl)c1Cl	none
CCc1ccc(NC(=O)CCCn2nc(C)c3c(C)n(-c4ccccc4)nc3c2=O)cc1	none
Cc1ccc(N2C(S)=C(C#N)C(=O)NC2c2ccco2)cc1 (stereo unspecified)	D1 antagonist -47
Cc1ccccc1Cn1c(CN2CCC(C(=O)NCCN(C)C)CC2)cc2ccccc21	D1 ag 45
CCOc1ccc(CNC(=O)C2=Cc3cc(Br)ccc3OC2)cc1OC	D1 antagonist -38
O=S(=O)(c1ccc2c(c1)OCCO2)N1CCC(n2nnc3cc(F)ccc32)CC1	none
O=C(CCCSc1nc2ccccc2[nH]1)Nc1nnc(C2CC2)s1	D1 antagonist -36
COc1ccccc1N1CCN(C(=O)CN2C(=O)COc3ccc(S(=O)(=O)N4CCCC4)cc32)CC1	none
CN1CCN2c3ncccc3Cc3ccccc3[C@@H]2C1	D1 antagonist -32.1
Cc1ccc(C)c(S(=O)(=O)N2CCN(C(=O)Cc3c(F)cccc3Cl)CC2)c1	none
COc1cccc(-c2csc(N3CCN(C(=S)Nc4ccccc4OC)CC3)n2)c1	D1 antagonist -34.6
Oc1ccc(C[C@@H]2CNCCN2CCc2cc(C(F)(F)F)cc(C(F)(F)F)c2)cc1	D1 ag 40.3
Cc1ccc(C(=O)N/C(=C\c2cccs2)C(=O)N2CCN(C)CC2)cc1C	none
CCCn1c(=O)c2ccccc2n2c(SC(C)C(N)=O)nnc12 (stereo unspecified)	none
O=C(COC(=O)C1CCCCC1)Nc1ccc(S(=O)(=O)N2CCOCC2)cc1	none
COc1ccc(OC)c(CN2CCCCCC2)c1	none
Cc1ccc(C(=O)c2sc(Nc3ccccc3F)c(S(=O)(=O)c3ccccc3)c2N)c(C)c1	none
Cc1onc(-c2ccccc2)c1C(=O)OCC(=O)Nc1ccc(C#N)cc1	D1 antagonist -31
Cc1cc(C)c(S(=O)(=O)Nc2ccc(C(N)=O)cc2)c(C)c1	D1 antagonist -42.9
CN1CCN(CC(=O)Nc2cc(N(C)C)nc3ccccc23)CC1	D1 antagonist -30.8
CC1CCC2(CC1)NC(=O)N(CC(=O)c1cn(CCC#N)c3ccccc13)C2=O (stereo unspecified)	none
Cc1onc(-c2ccccc2Cl)c1C(=O)NNC(=O)c1ccc(F)cc1	none
CN(C)c1ccc(N=C/C=C2/N(C)c3ccccc3C2(C)C)cc1	D1 antagonist -30
CCCNC(=O)NCCC12CC3CC(CC(C3)C1)C2	none
O=C(CCCn1c(=O)[nH]c2cc(Cl)ccc2c1=O)NCCCN1CCN(c2ccc(F)cc2)CC1	D1 antagonist -66
COC(=O)CN1C(CN2CCOCC2)=Nc2ccc(Br)cc2C1c1ccccc1 (stereo unspecified)	D1 antagonist -49
CC1=NN(c2ccccc2)C(=O)/C1=C\c1ccc(Br)s1	none
CCOC(=O)C(NCCc1ccccc1F)(NC(=O)CC)C(F)(F)F (stereo unspecified)	TRHR enhancer 34
CCOC(=O)c1c(CSC(=N)N)n(C)c2cc(Br)c(OC(C)=O)cc12	none
O=C(Nc1nnc(SCc2ccc(Cl)cc2)s1)c1cnccn1	D1 antagonist -36
O=C(c1ccccc1)N1CCCc2ccccc21	none
CC(C)(C)NC(=O)c1oc2ccccc2c1COc1ccccc1	D1 ag 30.7
CC(=O)N1c2ccc(S(=O)(=O)NCC3CCC(C(=O)NC4CCCCC4C)CC3)cc2CC1C (stereo unspecified)	none
COc1ccc2c(c1)c1c(c(=O)n(-c3ccc(F)c(Cl)c3)c(=O)n1Cc1cccc(C)c1)n2C	none
Cc1ccc(NC(=O)CN2CCC(C(=O)c3ccc4c(c3)OCCO4)CC2)cc1	none
Cc1ccc(NC(=S)NC2CC3CCC(C2)N3Cc2ccco2)c(C)c1 (stereo unspecified)	D1 antagonist -43
COc1ccc(/C(C)=N/Nc2ccc(C(=O)O)cc2)cc1OC	D1 antagonist -31.3
CCn1nc(C)c(CN2CCC(C(=O)Nc3cccc(-c4cccc(F)c4)c3)CC2)c1C	D1 ag 37
O=C(O)c1cccnc1C(=O)N1CCc2c([nH]c3ccccc23)C1C(F)(F)F (stereo unspecified)	none
CN(C)c1ccc(C2C=C(c3ccc(Cl)cc3OC(F)F)Nc3ncnn32)cc1 (stereo unspecified)	D1 ag 41.2
CCN1CCN(S(=O)(=O)c2ccc(Cl)c(C(=O)Nc3ccccc3N3CCOCC3)c2)CC1	none
Nc1nc(CCl)nc(Nc2ccccc2)n1	none
CCC(C)NC(=O)C1CCN(S(=O)(=O)c2cccc3nonc23)CC1 (stereo unspecified)	TRHR enhancer 31
Cc1occc1C(=O)/C(C#N)=C/c1ccc(O)c(Br)c1	D1 ag 45 (no result: D1 potentiator)
COc1ccc(OCCCN2CCc3ccccc3C2)cc1	none
CCc1nccn1CCC(=O)NC1CC(C)(C)Cc2c1cnn2-c1cccc(F)c1 (stereo unspecified)	none
Cc1ccc(-c2c(C(=O)N3CCN(c4cccc(C)c4)C(C)C3)oc(=O)c3ccccc23)cc1 (stereo unspecified)	D1 antagonist -37
COc1ccc(CNC(=O)c2ccc(CS(=O)(=O)c3ccccc3C)o2)cc1	none
C(=N\N1CCN(Cc2ccccc2)CC1)/c1ccccc1	none
CCOC(=O)C(Cc1cc(C(C)=O)ccc1OCC)C(=O)OCC	none
CN(CC(=O)Nc1ccc(N2CCOCC2)cc1)C(=O)c1cn(-c2ccccc2)nc1-c1ccccc1	none
NC(=O)c1ccc(Oc2ccc(Cl)cc2)c([N+](=O)[O-])c1	none
COc1ccc(-c2nc3ccccc3o2)cc1NC(=O)C(C)(C)Oc1ccc(Br)cc1	none
CCn1c(SCC(=O)NCc2cccs2)nnc1-c1cccs1	D1 antagonist -39
CSc1oc(-c2ccc(F)cc2)nc1S(=O)(=O)c1ccc(F)cc1	none
COc1ccc(CNS(=O)(=O)c2ccc3c(c2)N(C(C)=O)CC(C)S3)cc1 (stereo unspecified)	none
Cc1ccc(-n2c(-c3nn(C)cc3Cl)n[nH]c2=S)cc1	TRHR enhancer 31
CN1C(=O)/C(=C/c2cccc(Cl)c2)Sc2ccc(C(=O)NCc3cccnc3)cc21	D1 antagonist -39.6
Cc1cccc(CSc2cn(CC(=O)N3CCOCC3)c3ccccc23)c1	D1 antagonist -33.4!
Cc1c(-c2ccccc2)n(-c2ccccc2O)c2nc3c(c(=O)n(C)c(=O)n3C)n12	none
COc1ccccc1N1CCN(C(=O)c2cc3c(=O)n(Cc4cccnc4)ccc3nc2C)CC1	none
Cc1noc(C)c1-c1ccc2ncnc(NCc3cccc(-c4ccccc4)c3)c2c1	D1 antagonist -33.9
CCOC(=O)Cc1csc(NC(=O)c2cccc([N+](=O)[O-])c2)n1	D1 antagonist -31
COc1ccc(C(=O)Nc2cccc(C(=O)N/N=C/c3ccc(OC)cc3OC)c2)cc1	D1 antagonist -48.0
